Assay results from the supplement of paper PMC6555819.

Experiments:
Test in all cases: PBM binding z-score (relative to random genomic background probes); higher = stronger binding; sequences stand for … in GC…GCGATTGACAGCGTAGAATGAAGG
[1] = tested on: PPARg:RXRa DBDmut IVT, anti-RXR (DBD mutation: RXRa K156A/R161A, NR concentration 270 nM, RXRa partner concentration 90 nM)
Method in brief: (§1)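 Each nuclear receptor dimer, without ligand, was incubated for 1 h on custom Agilent 4×180K protein-binding microarrays. Binding was detected with antibodies against each partner (one per run), and scanned fluorescence was regression-normalized. The binding z-scores are referenced to random human genomic background probes.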

[2] = tested on: PPARg:RXRa IVT, anti-PPARg (NR concentration 270 nM, RXRa partner concentration 90 nM)
Method in brief: as §1

[3] = tested on: PPARg DBDmut:RXRa IVT, anti-PPARg (DBD mutation: PPARg1 K132A/R137A, NR concentration 270 nM, RXRa partner concentration 90 nM)
Method in brief: as §1

[4] = tested on: PPARg DBDmut IVT, anti-PPARg (DBD mutation: PPARg1 K132A/R137A, NR concentration 270 nM)
Method in brief: as §1

[5] = tested on: PPARg homodimer (NR concentration 180 nM)
Method in brief: as §1

[6] = tested on: PXR:RXRa (NR concentration 270 nM, RXRa partner concentration 90 nM)
Method in brief: as §1

[7] = tested on: PXR homodimer (NR concentration 270 nM)
Method in brief: as §1

[8] = tested on: RARa:RXR (NR concentration 270 nM, RXRa partner concentration 90 nM)
Method in brief: as §1

[9] = tested on: RARa homodimer (NR concentration 270 nM)
Method in brief: as §1

[10] = tested on: RARb:RXRa (NR concentration 270 nM, RXRa partner concentration 90 nM)
Method in brief: as §1

| Sequence | PBM binding z-score [1] | PBM binding z-score [2] | PBM binding z-score [3] | PBM binding z-score [4] | PBM binding z-score [5] | PBM binding z-score [6] | PBM binding z-score [7] | PBM binding z-score [8] | PBM binding z-score [9] | PBM binding z-score [10] |
| --- | --- | --- | --- | --- | --- | --- | --- | --- | --- | --- |
| GGAACGAGGGCATTCGAGTTGATAACATGGCGAT | 2.75 | 2.1 | 0.243 | 0.0771 | 0.605 | 4.02 | 1.36 | 0.915 | -0.696 | 1.68 |
| ACTATTAGTTGACTTCGGGCAACCGATACGACGC | -0.0241 | 0.38 | 0.985 | 0.939 | 0.728 | 0.138 | 0.00546 | 0.411 | 0.245 | 0.417 |
| CATACAGGGTCAGCTAGGCCAGAGTCGGGACGGC | 1.33 | 2.55 | 0.623 | 0.297 | 2.62 | 2.15 | -0.0453 | 3.26 | 0.539 | 4.13 |
| TTTAGCAGGCCAGAGGGTCACTCAAGAGGTACGG | -0.256 | 1.03 | -0.784 | -1.27 | 0.57 | 1.55 | -0.341 | 2.18 | -0.62 | 2.05 |
| ATCTCTAGGTAACCATGTTCAGTGAATGCCGAAC | 3.64 | 2.88 | 0.786 | 1.37 | 0.698 | 0.218 | 0.202 | 0.406 | 0.844 | 0.355 |
| GATACAGGGTCAGCTAGAGGCCAGAGTCTGGAAA | 1.42 | 2.41 | -0.329 | -0.829 | 2.68 | 3.16 | -0.43 | 4.74 | 0.22 | 4.16 |
| TCTTGTAAATCAACAGGAGGTTAAGAAAGATCGA | 1.98 | 0.596 | 0.712 | 0.346 | 0.585 | 1.13 | 0.241 | 1.26 | 0.881 | 0.847 |
| GATACAGGGTCAGCTAGTGGCCAGAGTATGGAAA | 1.03 | 2.29 | -0.052 | -0.0645 | 1.79 | 1.89 | 0.153 | 3.05 | -0.0625 | 3.69 |
| CATGCTAGGTCAATGGTCAGCTAAAGCAGCTCGC | 3.11 | 3.53 | -0.274 | -0.0398 | 1.14 | 0.721 | -0.406 | 1.82 | -0.113 | 3.87 |
| ATCGAAAGGACGACGAGGTGAGTATACACCGTTT | -0.481 | 0.315 | 0.774 | 0.683 | -0.198 | -0.109 | -0.293 | 0.0451 | 0.198 | 1.1 |
| TCTCCTAGGTCAACGATGGTCAGCTAATCTGCTA | 4.1 | 4.22 | 0.539 | 1.02 | 2.22 | 2.36 | -0.309 | 2.66 | 0.663 | 4.28 |
| AGAATGAGGTTACCAAAGATGAGGGAAACGCTTG | 3.67 | 3.1 | 1.29 | 0.621 | 0.657 | 1 | 0.117 | 1.79 | 0.142 | 2.14 |
| TCTACTAGGTCAGTTGGTCAGCTAACGAGCTGCC | 6.44 | 6.43 | 1.78 | 0.835 | 1.78 | 0.537 | -0.418 | 0.904 | 0.501 | 3.46 |
| CCTTACGGGTCAGTCCAGGTTATAGCATCGGAGT | 1.7 | 2.05 | -0.331 | -0.72 | 1.36 | 4.25 | 0.276 | 2.69 | 0.405 | 3.31 |
| AATACAGGGTCACTAGGCCAGAGTAGGTACGAAT | 3.83 | 5.94 | 2.04 | 1.71 | 2.24 | 3.28 | 0.432 | 4.51 | 0.176 | 4.39 |
| TCATATAGGTAATACAGGTGAAACTCGGCATCTA | 4.14 | 3.73 | 1.2 | 0.856 | 1.01 | 0.879 | 0.269 | 1.17 | 1.3 | 0.809 |
| ATCGAGAGGTCGTGAGGTGAGTATACAGAAAGGC | 0.135 | 2.04 | 1.16 | 0.618 | 1.02 | 2.66 | 0.102 | 3.54 | 0.567 | 3.05 |
| ACTAGCAGGCTAAGGGTCACTCAAGATTAGTCCG | 0.414 | 3.12 | 0.0604 | -0.126 | 1.94 | 3.45 | -0.319 | 4.56 | 0.291 | 3.47 |
| TCTAGTTGGTCACGGAGCTCACACACGACGGGTA | 2.15 | 2.2 | 0.346 | 0.786 | 0.57 | 0.334 | -0.237 | 0.366 | 0.0423 | 1.5 |
| ACTCCGAGGACAAAGGTCAGAGCTACGCCAGTGA | 1.44 | 4.05 | 0.71 | -0.0719 | 6.93 | 4.53 | 0.63 | 5.82 | 2.61 | 4.58 |
| GCTGCGAGGTCAGGTTGGTCAGCTAACGGGTACG | 1.82 | 2.38 | -0.42 | -0.641 | 2.28 | 3.29 | 0.452 | 3.39 | 0.367 | 4.51 |
| CGTCAAAGTTCAAGGTAACGAAACAGAAAGCAGC | 0.745 | 2.29 | 0.604 | 0.231 | 3.5 | 3.94 | 2.79 | 3.53 | 1.57 | 5.11 |
| CAAACTAGGACACCGGAAGGTCAAAGTCCGCATG | 6.39 | 6.49 | 2.4 | 2.63 | 2.78 | 3.89 | 1.68 | 4.36 | 1.36 | 3.59 |
